An excerpt weighted towards active compounds, which were near 2.4% of everything screened.
APEX1 inh = qHTS Assay for Inhibitors of the Human Apurinic/apyrimidinic Endonuclease 1 (APE1) | DNA repair nuclease/redox regulator APEX1 (Homo sapiens), P27695 | recombinant APE1, TAMRA/BHQ-2 abasic DNA cleavage fluorescence | 350,000 compounds, 0.35% hits | Potency, µM (series often up to 65.8 µM), for inactives: at the highest dose activity change, negative = inhibition, actives largely listed as inhibitors;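 note: plate controls were vehicle for no effect and reference inhibitor for full effect; nearly all actives have a fitted effect of over 55% in size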
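Measures dequenching upon AP-site incision of a 5'-TAMRA/3'-BHQ-2 THF-containing duplex, 50 nM; human APE1 0.75 nM after 15 min room-temperature exposure to compound; kinetic three-point read at one-minute spacing.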
Pol kappa inh-1 = qHTS for Inhibitors of Polymerase Kappa; purified Pol kappa, fluorescent DNA synthesis assay, 10 min; Potency, µM (top dose mostly 107 µM), for the others: at the top dose activity, negative = inhibition, usual class: inhibitors; 400,000 compounds, 0.53% hits; AID 588579, 2011; note: % is set by controls: 0 for no effect and ±100 for the full control effect
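Enzyme at 10 nM met test compounds for 15 min at room temperature. Substrate addition (50 nM final) began the reaction, which was monitored by fluorescence at 0 and 10 min.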
GLS inhibitor = qHTS for Inhibitors of Glutaminase (GLS) | 410,000 compounds, 0.21% hits | GLS enzymatic activity, qHTS titration | AID 624170, 2012 | Potency, µM (series often up to 45.5 µM), for the others: top-dose activity change, negative = inhibition, most hits filed as inhibitors | Glutaminase kidney isoform, mitochondrial (Homo sapiens), O94925; note: % is set by controls: 0 for no effect and ±100 for the full control effect
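hKGA in 45 mM KH2PO4 (pH 8.2), 0.02% Tween-20 with compound, then 1mM L-Glutamine (stock as added) plus glutamate oxidase/HRP/Amplex red coupling mix. Fluorescence read initially and after 30 min at RT; signal change reflects glutamate formation.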
POLB inh = qHTS Assay for Inhibitors of DNA Polymerase Beta; P06746; Potency, µM (series often up to 114 µM), without a hit: top-dose activity change, negative = inhibition, actives largely listed as inhibitors; AID 485314, 2010; Pol beta primer extension/strand displacement, fluorescence kinetic; 340,000 compounds, 1.3% hits; note: % is set by controls: 0 for no effect and ±100 for the full control effect
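Preincubation: enzyme (10 nM) with compound, 15 min, RT. Reaction: substrate added to 50 nM final. Reads: 0 and 10 min. Analysis: normalized, Hill fit.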
POLI inh = qHTS for Inhibitors of Polymerase Iota; DNA polymerase iota (Homo sapiens), Q9UNA4; Pol iota fluorescent replication assay, 10 min; Potency, µM (top dose mostly 115 µM), for the others: at the highest dose activity, negative = inhibition, hits mostly inhibitors; 390,000 compounds, 1% hits; AID 588590, 2011
Target sequence (Q9UNA4 whole entry, looked up): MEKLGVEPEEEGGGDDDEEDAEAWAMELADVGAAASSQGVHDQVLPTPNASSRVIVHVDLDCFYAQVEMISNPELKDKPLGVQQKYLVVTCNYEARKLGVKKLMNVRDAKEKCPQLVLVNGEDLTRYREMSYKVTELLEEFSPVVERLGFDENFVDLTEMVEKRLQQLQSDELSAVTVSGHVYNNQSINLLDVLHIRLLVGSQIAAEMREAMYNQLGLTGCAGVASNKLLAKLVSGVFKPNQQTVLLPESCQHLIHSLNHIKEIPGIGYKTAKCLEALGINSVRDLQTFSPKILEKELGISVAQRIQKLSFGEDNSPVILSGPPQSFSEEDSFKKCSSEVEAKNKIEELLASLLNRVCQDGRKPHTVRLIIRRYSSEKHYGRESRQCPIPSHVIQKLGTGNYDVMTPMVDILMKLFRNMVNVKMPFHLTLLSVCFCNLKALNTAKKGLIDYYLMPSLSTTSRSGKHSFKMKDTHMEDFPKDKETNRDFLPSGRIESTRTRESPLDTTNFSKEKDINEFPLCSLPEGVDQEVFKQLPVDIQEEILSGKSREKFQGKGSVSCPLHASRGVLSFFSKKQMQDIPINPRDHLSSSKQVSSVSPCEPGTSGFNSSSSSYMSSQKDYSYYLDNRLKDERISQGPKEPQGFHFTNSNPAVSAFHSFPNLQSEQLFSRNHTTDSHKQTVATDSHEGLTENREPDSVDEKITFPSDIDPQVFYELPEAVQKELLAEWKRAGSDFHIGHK
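Fluorescent replication assay read twice, at 0 min and 10 min after adding 50 nM (final) substrate. Enzyme (10 nM) and compounds were first incubated 15 min at room temperature; enzyme-free buffer wells were negative controls.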
Pol eta inh-1 = qHTS for Inhibitors of Polymerase Eta; DNA polymerase eta (Homo sapiens), Q9Y253; recombinant Pol eta, fluorescent DNA replication assay; Potency, µM (series often up to 114 µM), without a hit: at the top dose activity change, negative = inhibition, usual class: inhibitors; 390,000 compounds, 1.2% hits; AID 588591, 2011; note: % is set by controls: 0 for no effect and ±100 for the full control effect
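Pol eta at 10 nM preincubated with compounds 15 min at room temperature; reaction started with fluorescent substrate (50 nM final) and read kinetically at 0 and 10 min.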
PGK validate = qHTS for inhibitors of Phosphogylcerate Kinase: Hit Validation Screen | shares compounds with Pol kappa inh-1 | TbPGK coupled GAPDH assay, Kinase-Glo luminescence | AID 686980, 2013 | 500 compounds, 79% hits | Potency, µM (top dose mostly 57.5 µM), inactives show top-dose activity change, negative = inhibition, usual class: inhibitors; note: % is set by controls: 0 for no effect and ±100 for the full control effect; nearly all actives have a fitted effect of over 65% in size
Pol iota confirm = qHTS for Inhibitors of Polymerase Iota: Confirmatory Assay for Cherry-picked Compounds; shares compounds with Pol kappa inh-1; Pol iota primer extension, TAMRA/BHQ fluorescence; Potency, µM, usual class: inhibitors; 1,500 compounds, 77% hits
Pol kappa inh-2 = qHTS for Inhibitors of Polymerase Kappa: Confirmatory Assay for Cherry-picked Compounds; 920 compounds, 76% hits; purified Pol-kappa, fluorescent strand-displacement substrate; Potency, µM, hits mostly inhibitors; shares compounds with Pol eta inh-1; AID 720501, 2013
Pol eta inh-2 = qHTS for Inhibitors of Polymerase Eta: Confirmatory Assay for Cherry-picked Compounds | Pol eta primer extension, TAMRA/BHQ fluorescence, 10 min | Potency, µM, usual class: inhibitors | shares compounds with Pol eta inh-1 | 2,600 compounds, 64% hits
* hit, by the source's call; ? = inconclusive; . = no result given; [ ] = remark or other dose. Calls come from the whole dose curve; as a rule, active = well fitted curve in the direction sought with a large enough effect; inconclusive = small, poorly fitted or top-dose-only effect, or another doubt; inactive = no such curve, though single readings can be large; an effect the other way counts as inactive or inconclusive. Potency is the fitted concentration of half-maximal effect.

SMILES	APEX1 inh	Pol kappa inh-1	GLS inhibitor	POLB inh	POLI inh	Pol eta inh-1	Pol iota confirm	Pol eta inh-2	others
COc1ccc(C(=O)Nc2ccccc2C(=O)O)cc1Cl	-5.6%	-16.7%	18.8%	24.7%	-10.3%	-17.0%	.	.
O=C(CSc1nnc(SCc2ccccc2)s1)N/N=C/C=C/c1ccco1	12.6µM*	25.1µM*	6.2%	10µM*	14.1µM*	2.82µM*	15*	19*	Pol kappa inh-2=15*
CCN(c1ccccc1)S(=O)(=O)c1cc(C(=O)OCC(=O)c2c(N)n(C)c(=O)n(C)c2=O)ccc1C	.	?	-18.8%	.	25.1µM*	4.47µM*	29.9*	26.9*	Pol kappa inh-2=11.9*
O=C(O)C1CCCCC1C(=O)Nc1cccc(Br)c1 (stereo unspecified)	0.474µM*	?	10.8%	.	44.7µM*	12.6µM*	75.2*	37.9*	Pol kappa inh-2=18.9*
O=C(Nc1ccccc1C(=O)O)c1cccc(C(=O)Nc2ccccc2C(=O)O)c1	0.0%	-21.3%	21.1%	4.9%	5.8%	-9.3%	.	.
Cc1ccc(NC(=O)c2cc(-c3ccc(C)o3)nc3ccccc23)cc1	-5.4%	?	-19.1%	?	?	-9.6%	.	.
O=C(O)c1ccc(-n2cccc2/C=C2/SC(=O)N(CC(=O)N3CCCC3)C2=O)cc1	3.36µM*	7.08µM*	15.8µM*	2µM*	3.55µM*	1.78µM*	5.32*	6.75*	PGK validate=5.8µM*
COc1cc(-c2nnc(SCc3cc(=O)oc4cc(O)c(O)cc34)o2)cc(OC)c1OC	2µM*	1.12µM*	-24.3%	0.891µM*	1.12µM*	0.708µM*	2.38*	1.07*	PGK validate=0.919µM*
CC#CCOCC1CN(C)C(=O)O1 (stereo unspecified)	.	.	0.2%	.	.	-1.5%	.	.
COc1ccc(/C=C\C(=O)c2c(O)ccc3c(C)cc(=O)oc23)cc1	12.2%	-2.8%	3.7%	4.5%	?	-12.0%	.	.
Cc1nnc(SCC(=O)Nc2sccc2C(N)=O)s1	4.1%	-12.6%	2.2%	.	?	-12.3%	.	.
COc1cc(C)cc(C(=O)O)c1C1=C(O)c2cccc(O)c2C(=O)C1=O	35.5µM*	50.1µM*	?	28.2µM*	35.5µM*	15.8µM*	33.6*	23.9*
CCc1ccc(S(=O)(=O)c2cnc(SCC(=O)Nc3ccc(OC)cc3OC)[nH]c2=O)cc1	.	-12.9%	14.9%	-17.0%	-24.6%	-6.1%	.	.
CC(=C\C(=O)O)/C(=C/c1ccc(C)o1)C(=O)O	?	?	?	20µM*	?	7.94µM*	33.6*	21.3*
CC(C)(C)OC(=O)NCCc1nnc(SCC(=O)Nc2cccc(Cl)c2)o1	0.0%	-12.0%	12.0%	-5.8%	43.5%	-13.2%	.	.
CN1C(=CC=C2C=C(I)C(=O)C(I)=C2)C(C)(C)c2ccccc21	-1.1%	?	-9.5%	?	3.55µM*	?	33.6*	47.8*	Pol kappa inh-2=75.2*
N#CNC(=O)c1ccc(-n2cccc2/C=C2\NC(=O)N(CC(=O)Nc3ccc(Cl)cc3)C2=O)cc1	.	.	.	.	.	.	6.7*	?	Pol kappa inh-2=4.74*
CCCOC(=O)c1cc(O)c(O)c(O)c1	.	.	61.9%	.	.	.	.	.
O=C(CCN1C(=O)/C(=C/c2ccco2)SC1=S)Nc1ccc(O)cc1C(=O)O	-4.7%	?	37.3%	22.4µM*	4.47µM*	5.62µM*	47.4*	30.1*	Pol kappa inh-2=13.4*
CCc1cc2ccc(OC)cc2nc1SCC(=O)N1CCN(C(=O)c2ccco2)CC1	5.0%	-1.6%	1.0%	11.6%	-1.9%	-17.3%	.	.
Cc1cccc(NC(=O)CNC(=O)c2cccc(-n3cccc3)c2)c1C	1.89µM*	31.6µM*	-29.7%	.	7.94µM*	3.16µM*	9.47*	9.53*
CCc1nnc(NC(=O)CSc2nnc3ncccn23)s1	-4.6%	-14.6%	0.5%	-1.9%	-2.3%	-13.9%	.	.
Cc1ccc(C(=O)c2ccccc2C(=O)O)cc1C	5.2%	0.6%	-2.2%	21.7%	139.1%	-4.7%	.	.
N#C/C(=C\c1ccc(-c2cc(Cl)ccc2Cl)o1)C(=O)Nc1ccccc1C(=O)O	.	?	0.9%	?	?	39.8µM*	75.2*	?	Pol kappa inh-2=10.6*
CCOc1ccc(/C=C/c2[nH]c(=O)[nH]c(=O)c2[N+](=O)[O-])cc1	31.8%	0.5%	-13.1%	16.6%	14.8%	?	.	.
SMILES	APEX1 inh	Pol kappa inh-1	GLS inhibitor	POLB inh	POLI inh	Pol eta inh-1	Pol iota confirm	Pol eta inh-2	others
C/C=C/C=C\C(=O)Nc1cccc(C2=NOC3(C2)C[C@@H](C(N)=O)N(C(=O)/C(C)=C/C)C3)c1 (stereo partly specified)	13.5%	50.1µM*	-29.3%	-0.6%	15.8µM*	17.8µM*	10.6*	16.9*
O=C(CCN1C(=O)/C(=C/c2ccco2)SC1=S)Nc1ccc(C(=O)O)c(O)c1	21.2µM*	20µM*	?	?	3.98µM*	4.47µM*	29.9*	?	Pol kappa inh-2=16.8*
Cc1c(N=Nc2c(-c3ccc([N+](=O)[O-])cc3)[nH]n(C(N)=S)c2=O)cccc1[N+](=O)[O-]	-8.1%	?	7.6%	-20.9%	?	50.1µM*	?	?
N#Cc1c(NC(=O)c2ccccc2)sc2c1CCCCC2	10.3%	-18.1%	7.1%	10.2%	8.0%	-7.5%	.	.
C=CCn1c(C)cc(C(=O)COC(=O)c2ccc(N)c([N+](=O)[O-])c2)c1C	0.8%	-2.7%	2.7%	?	11.6%	?	.	.
N#CC1(NC(=O)COC(=O)c2nccnc2N)CCCCC1	11.1%	-3.5%	3.4%	.	33.5%	-11.3%	.	.
